Measured values from PubChem BioAssay (NCI).
This is part of a sample that, as a whole, favours compounds with a hit. Of some 83,000 tested, about 20% had one in any assay.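 In brief: 96-well plates, 48 h treatment, single concentration, percent growth endpoint.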 The source made the active and inactive calls. How the source made its calls: active means growth percent below 10; inactive means the rest.

Columns and labels:
Test in all cases: NCI-60 one-dose screen, 48 h (100 = growth as untreated, 0 = no growth, -100 = all killed)
Conditions in all cases: 10 µM unless noted
HCT-15 colon = system: HCT-15 colon
HT29 colon = system: HT29 colon
SNB-75 CNS = system: SNB-75 CNS
SNB-19 CNS = system: SNB-19 CNS
U251 CNS = system: U251 CNS
PC-3 prostate = system: PC-3 prostate
SK-MEL-5 melanoma = system: SK-MEL-5 melanoma
UACC-62 melanoma = system: UACC-62 melanoma
LOX IMVI melanoma = system: LOX IMVI melanoma
SK-MEL-28 melanoma = system: SK-MEL-28 melanoma
SK-MEL-2 melanoma = system: SK-MEL-2 melanoma
EKVX NSCLC = system: EKVX NSCLC
SN12C renal = system: SN12C renal
UO-31 renal = system: UO-31 renal
TK-10 renal = system: TK-10 renal
ACHN renal = system: ACHN renal
CAKI-1 renal = system: CAKI-1 renal
A498 renal = system: A498 renal
CCRF-CEM leukemia = system: CCRF-CEM leukemia
MOLT-4 leukemia = system: MOLT-4 leukemia

Measured: growth

CC1=CC=C(NC(=O)/C=C/c2ccccc2)CC1Nc1nccc(-c2cccnc2)n1 (stereo not given)
inactive: HCT-15 colon 14.6% | HT29 colon 13.6% | SNB-19 CNS 66.8% | U251 CNS 38.1% | PC-3 prostate 25.2% | UACC-62 melanoma 37.9% | LOX IMVI melanoma 41.3% | SK-MEL-28 melanoma 35.3% | SK-MEL-2 melanoma 28.2% | EKVX NSCLC 67.4% | SN12C renal 50.3% | UO-31 renal 65.2% | TK-10 renal 107% | ACHN renal 50.3% | CAKI-1 renal 32.5% | A498 renal 24.7% | CCRF-CEM leukemia 19.4% | MOLT-4 leukemia 26%
active: SNB-75 CNS 8.46% | SK-MEL-5 melanoma -42.9%

C=C1CC[C@@H]2[C@](C)(COC(C)=O)[C@H](OC(C)=O)CC[C@@]2(C)[C@@H]1CC(Nc1ccc(S(=O)(=O)Nc2nccs2)cc1)C1=CCOC1=O (stereo not given in full)
active: HCT-15 colon -39.2% | HT29 colon -42.7% | U251 CNS 4.21% | LOX IMVI melanoma -88.3% | SK-MEL-28 melanoma -16.3% | ACHN renal -46.6% | CCRF-CEM leukemia -27.7% | MOLT-4 leukemia -4.45%
inactive: SNB-75 CNS 28.3% | SNB-19 CNS 49.1% | PC-3 prostate 21.8% | SK-MEL-5 melanoma 31.4% | UACC-62 melanoma 21.2% | SK-MEL-2 melanoma 28.4% | EKVX NSCLC 73.4% | SN12C renal 15.6% | UO-31 renal 13.5% | TK-10 renal 55% | CAKI-1 renal 55.9% | A498 renal 85%

Cc1ccc(/C=C2\COc3ccc(O)c(O)c3C2=O)cc1
inactive: HT29 colon 12.9% | SNB-75 CNS 13.5% | SNB-19 CNS 24.8% | SK-MEL-28 melanoma 35.6% | SK-MEL-2 melanoma 48.8% | EKVX NSCLC 28.2%
active: HCT-15 colon -16.5% | U251 CNS -3.38% | PC-3 prostate -10.4% | SK-MEL-5 melanoma 1.84% | UACC-62 melanoma -19.7% | LOX IMVI melanoma -83.3% | SN12C renal -77.6% | UO-31 renal -97.3% | TK-10 renal 8.12% | ACHN renal -77.6% | CAKI-1 renal -27.6% | A498 renal 6.45% | CCRF-CEM leukemia 3.17% | MOLT-4 leukemia 1.48%

O=C(CCCCCCCCC(=O)N/N=C\c1ccccc1O)N/N=C\c1ccccc1O
inactive: HCT-15 colon 22.1% | HT29 colon 68.4% | SNB-75 CNS 37.5% | SNB-19 CNS 24.1% | U251 CNS 15.2% | PC-3 prostate 31.5% | LOX IMVI melanoma 10.8% | SK-MEL-28 melanoma 35.6% | SK-MEL-2 melanoma 32% | EKVX NSCLC 26.3% | SN12C renal 21.6% | UO-31 renal 13.2% | TK-10 renal 46.4% | ACHN renal 14.7% | A498 renal 46.5% | CCRF-CEM leukemia 10.8% | MOLT-4 leukemia 15%
active: SK-MEL-5 melanoma -59.8% | UACC-62 melanoma -7.2% | CAKI-1 renal 9.16%

O=S(=O)(Nc1ccc(F)cc1)c1ccc(-c2cnc(C3CC3)o2)cc1
inactive: HCT-15 colon 19.9% | SNB-19 CNS 29.7% | U251 CNS 21% | PC-3 prostate 31.2% | SK-MEL-5 melanoma 25.5% | UACC-62 melanoma 27.5% | LOX IMVI melanoma 51.5% | SK-MEL-28 melanoma 56.2% | SK-MEL-2 melanoma 12.8% | EKVX NSCLC 44.4% | SN12C renal 35.5% | UO-31 renal 36.3% | TK-10 renal 32.4% | ACHN renal 32% | CAKI-1 renal 36.3% | A498 renal 14.1% | CCRF-CEM leukemia 10.5% | MOLT-4 leukemia 12.7%
active: HT29 colon 7.98% | SNB-75 CNS 0.813%

NC1=CC(=O)c2cccnc2C1=O
inactive: HCT-15 colon 19.9% | HT29 colon 54.8% | PC-3 prostate 15.4% | TK-10 renal 94.3% | A498 renal 81.9%
active: SNB-75 CNS -81.2% | SNB-19 CNS 6.26% | U251 CNS -82% | SK-MEL-5 melanoma -97.8% | UACC-62 melanoma -90.5% | LOX IMVI melanoma -74.3% | SK-MEL-28 melanoma -73.7% | SK-MEL-2 melanoma -46.6% | EKVX NSCLC -20.8% | SN12C renal -85.2% | UO-31 renal -98.2% | ACHN renal 5.89% | CAKI-1 renal -69.4% | CCRF-CEM leukemia -24.3% | MOLT-4 leukemia -46.4%

Cc1ccc(S(=O)(=O)Nc2cc(Sc3ccccc3)c(O)c3ccccc23)cc1
inactive: HCT-15 colon 91.9% | HT29 colon 120% | SNB-75 CNS 98.4% | SNB-19 CNS 105% | U251 CNS 16.1% | PC-3 prostate 34.6% | SK-MEL-5 melanoma 41.8% | UACC-62 melanoma 42.9% | SK-MEL-28 melanoma 84.8% | SK-MEL-2 melanoma 81.8% | EKVX NSCLC 116% | SN12C renal 64.2% | UO-31 renal 64% | TK-10 renal 111% | ACHN renal 91.5% | CAKI-1 renal 73.1% | A498 renal 70% | CCRF-CEM leukemia 12.7%
active: LOX IMVI melanoma 2.72% | MOLT-4 leukemia -32.2%

CCOC(=O)c1cnn(CC(O)CC)c1NC(=O)NCc1ccccc1C(F)(F)F (stereo not given)
inactive: HCT-15 colon 103% | HT29 colon 86.5% | SNB-75 CNS 96% | SNB-19 CNS 104% | U251 CNS 101% | PC-3 prostate 90.8% | SK-MEL-5 melanoma 97.6% | UACC-62 melanoma 88.5% | LOX IMVI melanoma 95.5% | SK-MEL-28 melanoma 108% | SK-MEL-2 melanoma 87.3% | EKVX NSCLC 91.8% | SN12C renal 101% | UO-31 renal 77.6% | TK-10 renal 101% | ACHN renal 102% | CAKI-1 renal 77.6% | A498 renal 105% | CCRF-CEM leukemia 84.9% | MOLT-4 leukemia 87.2%
